The source of these data is PubChem BioAssay AID1347434 (National Center for Advancing Translational Sciences (NCATS), 2020).

Each structure is given as a SMILES string. About 30 (2%) of roughly 1,200 compounds were called active. Inconclusive results (about 23%) are left out. The sample holds actives, similar compounds and a random draw of the others, so the mix is not that of the screen. Values without a mark were called inactive. Calls follow the shape of the dose curve; as a rule, active = well fitted inhibition curve with a large enough effect; inconclusive = small, poorly fitted or top-dose-only effect; inactive = flat fitted curve, though single readings scatter.
% is scaled to controls: 0 for no effect and ±100 for the full control effect; potency is read from the fitted curve at half-maximal effect.

Chain of Single-stranded DNA cytosine deaminase (Homo sapiens) (Q9GZX7 whole entry, looked up): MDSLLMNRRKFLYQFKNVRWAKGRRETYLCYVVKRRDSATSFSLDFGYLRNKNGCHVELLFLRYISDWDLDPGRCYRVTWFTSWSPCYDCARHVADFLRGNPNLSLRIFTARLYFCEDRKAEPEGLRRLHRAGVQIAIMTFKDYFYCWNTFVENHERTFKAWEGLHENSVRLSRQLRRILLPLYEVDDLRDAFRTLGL

The test concerns the target Single-stranded DNA cytosine deaminase (Homo sapiens) (UniProt Q9GZX7). As to the kind of experiment: Confirmatory qHTS assay for inhibitors of Activation Induced Cytidine Deaminase (AID): AID signals. The settings on record: recombinant AID, FRET deamination/UDG coupled fluorescence, 4 h; series mostly up to 115 µM; activity, negative = inhibition: at the top concentration. In short, it runs like this:
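Read 1 (AID) was measured at 540 ex/590 em after a 30 min NaOH step. The reaction was AID (1 uM, 4/3x stock) with UDG, compound at final 7.32 nM - 114 uM for 10 min, then DJC20/DJC23 substrate for 4 hr at room temperature. A UDG read at 560/665 serves as counterscreen.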
On to `Cc1cc(C)c(NC(=O)CSc2ncc(S(=O)(=O)c3ccc(C(C)(C)C)cc3)c(=O)[nH]2)c(C)c1`, for which the “activity, negative = inhibition” value was -9.91%.
Consider `N#C/C(=C\c1ccc(-c2ccc(Cl)c(C(=O)O)c2)o1)c1nc2ccccc2[nH]1`, for which the “activity, negative = inhibition” value is -24.3%.
Regarding `CCCN(CCC)C(=O)Cn1c(=O)n(Cc2ccc(C(=O)NCCc3ccc(OC)c(OC)c3)cc2)c(=O)c2ccccc21`, the “activity, negative = inhibition” value is -3.63%.
Same read-out and setting: the value for `CCN(C(=O)CSc1nc(-c2ccccc2)no1)c1cccc(C)c1` was -1.82%.
On the same count and under the same terms, the value for `Cc1ccc(Cc2c(C)nc3nc(SCC(=O)NC(C)c4ccccc4)nn3c2C)cc1` (stereo unspecified) was -6.04%; that for `Cc1ccc(C)c(N2CCN(CCCNC(=O)c3cnn(-c4ccc(F)cc4)c3C3CCN(C(=O)OC(C)(C)C)CC3)CC2)c1` was -1.81%.
For the molecule `Cc1cc(-c2ccc(C)c(S(=O)(=O)N3CCCC(C)C3)c2)on1` (stereo unspecified), the “activity, negative = inhibition” value is -12.9%.
As for `COc1cccc(Nc2cc(-c3ccccc3)nc(C)n2)c1`, the “activity, negative = inhibition” value was -3.46%.
Same read-out and setting: the value for `Cc1c(C)n(C)c2ccc(C(=O)N3CCN(c4ccccc4)CC3)cc12` was 0.494%.
Same read-out and setting: the value for `COc1ccc(OC)c(Nc2sc(C(=O)c3ccccc3)c(N)c2S(=O)(=O)c2ccccc2)c1` was -2.04%.
Take `Nc1c(S(=O)(=O)O)cc(Nc2ccc(Nc3nc(Cl)nc(Nc4ccc(S(=O)(=O)O)cc4)n3)c(S(=O)(=O)O)c2)c2c1C(=O)c1ccccc1C2=O`: the Potency was 20 µM (active).
Regarding `N#C/C(=C\c1ccc(-c2ccccc2C(=O)O)o1)c1nc2ccccc2[nH]1`, the “activity, negative = inhibition” value was 33.8%.
Same read-out and setting: the value for `Cc1cccc(N2CCN(C(=O)C(C)n3nc(C)n4c(cc5occc54)c3=O)CC2)c1C` (stereo unspecified) was -6.52%.
On to `CCN(CC)c1cc(C)c2cc(NC(=O)c3cccc(OC)c3)ccc2n1`, for which the “activity, negative = inhibition” value was -9.48%.
For `O=C(c1ccc(F)cc1)c1cn(Cc2ccccc2)c2cc3c(cc2c1=O)OCO3`, the “activity, negative = inhibition” value was -10.5%.
Still for that read-out and setting: the value for `Cc1cccc(-n2ccnc2SCC(=O)Nc2cccc3ccccc23)c1` was 1.1%; that for `Cc1ccc(C)c(N2CCN(C(=O)c3ccc(CS(=O)(=O)c4ccc(Br)cc4)o3)CC2)c1` was -8.36%.
On to `Cc1cccc(N2CCN(C(=O)Cn3ncc4c3-c3cc(C)ccc3OC4)CC2C)c1` (stereo unspecified), for which the “activity, negative = inhibition” value was -19%.
For `Cc1ccc(-c2sc(C(=O)Nc3ccc(Br)cc3)cc2CC(=O)O)cc1`, the “activity, negative = inhibition” value was -3.84%.
As for `CCc1nc2ccc(C(=O)N3CCN(c4ccc(Cl)cc4)CC3)cc2nc1CC`, the “activity, negative = inhibition” value is -22.4%.
On the same count and under the same terms, the value for `COc1ccc(CCNC(=O)c2c[nH]n3c(=O)c(Cc4ccccc4Cl)c(C)nc23)cc1OC` was -6.89%.
The same measure, in the same setting: the value for `CCOc1ccc(NC(=O)CN(C)S(=O)(=O)c2ccc3c(c2)c(=O)n(C)c(=O)n3C)cc1` was 8.36%; that for `CC1CCCN(C(=O)c2ccc(CSc3nc4ccncc4n3Cc3ccccc3)cc2)C1` (stereo unspecified) was -7.61%.
The same measure, in the same setting: the value for `COc1ccc(N2CCN(C(=O)c3sc4nc5n(c(=O)c4c3C)CCC5)CC2)cc1` was -13.6%.
On to `COc1ccc(CN(Cc2ccco2)C(=O)COc2ccc(Cl)cc2C)cc1`, for which the “activity, negative = inhibition” value was -5.94%.
Turning to `O=C(NCCc1nc2ccccc2n1Cc1ccc(Cl)cc1Cl)c1ccco1`, the “activity, negative = inhibition” value was -6.08%.
Same read-out and setting: the value for `O=C(NCCc1ccc(Cl)cc1)c1ccc2c(c1)N(Cc1ccc(Cl)cc1)C(=O)CS2` was -4.7%; that for `CCc1ccc(CN(Cc2ccco2)C(=O)c2ccc(C)cc2)cc1` was 1.83%; that for `COc1ccc(Nc2ncc(C(=O)Nc3cccc(OC)c3)c3ccccc23)cc1` was -1.42%.
As to `Cc1nc2nc(SCC(=O)NCc3ccccc3)nn2c(C)c1Cc1ccccc1Cl`, the “activity, negative = inhibition” value was -23.7%.
As for `CCOC(=O)C1=C(CN2CCN(c3cc(C)ccc3C)CC2)NC(=O)NC1c1ccccc1` (stereo unspecified), the “activity, negative = inhibition” value was -4.99%.
The same measure, in the same setting: the value for `Cc1ccc(C)c(Cn2c(=O)n(CC3CCC(C(=O)N4CCOCC4)CC3)c(=O)c3sccc32)c1` (stereo unspecified) was -4.69%; that for `Cc1ccc(C)c(N2CCN(C(=O)c3cccn3-c3nnc(N4CCCCC4)s3)CC2)c1` was -19.7%; that for `Cc1cccc(-c2nc(CCNC(=O)COc3ccccc3)cs2)c1` was -12.9%.
Consider `Cc1ccc(-c2nc(C(=O)N3CCN(c4ccccc4)CC3)c3n2CCCCC3)cc1`, for which the “activity, negative = inhibition” value was -10.4%.
Still for that read-out and setting: the value for `Cc1ccc(C)c(N2CCN(CCCNc3ncnc4onc(-c5ccc(Cl)cc5)c34)CC2)c1` was -2.73%; that for `Cc1ccc(Cl)cc1N1CCN(C(=O)c2ccc(C)c(-n3c(C)nc4cccnc43)c2)CC1` was -6.99%.
For the molecule `CC1(C)CCC2=C(O1)c1ccccc1C(=O)C2=O`, the Potency was 7.08 µM (active).
Same read-out and setting: the value for `O=C1C(SCCO)=C(SCCO)C(=O)c2ccccc21` was 14.1 µM (active).
`CCN(CC)CCNC(=O)c1ccc2c(=O)n3nc(Nc4ccccc4OC)sc3nc2c1`: the “activity, negative = inhibition” value is -25.4%.
As to `Cn1c(SCc2ccc(F)cc2)nc2ccc(C(=O)NCc3ccc(F)cc3)cc21`, the “activity, negative = inhibition” value was -11.1%.
Still for that read-out and setting: the value for `Cc1ccc(C2=NN(CC(=O)NCCCN(CC(C)C)CC(C)C)C(=O)CC2)cc1` was -12.2%.
Regarding `Cc1ccc(-c2nc(NC(=O)CSc3cc(C)c4ccccc4n3)ns2)cc1`, the Potency was 28.2 µM (active).
Regarding `CCCCC1CCC(CCCC(C)CCC(=O)O)CC1` (stereo unspecified), the Potency is 35.5 µM (active).
With `CCc1ccc2c(c1)c(=O)c(S(=O)(=O)c1ccc(Cl)cc1)cn2CC`, the “activity, negative = inhibition” value was -7.45%.
Consider `COc1ccc(CCN2CCC(CNC(=O)c3cnn(-c4cccc(Cl)c4)c3C3CCN(C(=O)OC(C)(C)C)CC3)CC2)cc1`, for which the Potency was 31.6 µM (active).
